# Screening results as filed in PubChem.
# In the library only some 8.9% were active in any assay of this set; here they are far more common.
# KB-3-1 tox = KB-3-1 parental cell cytotoxicity. KB-3-1 viability, CellTiter-Glo ATP luminescence, 72 h. Potency, µM (top dose mostly 46.1 µM), hits mostly cytotoxic. hit rate 1.4% among 400,000. AID 1347075; also: potency is read from the fitted curve at half-maximal effect; % is scaled to controls: 0 for no effect and ±100 for the full control effect; nearly all actives have a fitted effect of over 60% in size
#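 72 h, 37 °C compound treatment of KB-3-1 parental cells; CellTiter-Glo added, 10 min, luminescence read. Data corrected against DMSO-only plates and normalized before curve fitting.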
# DRD3 antagonist = antagonists of human D3 dopamine receptor; P35462; D3R cells, DiscoveRx beta-arrestin luminescence, antagonist mode; hits give low values; max response, negative = inhibition, %; hit rate 2.5% among 360,000; in the data active = max response below about -50%; inconclusive = no clear call, values can overlap the other calls; also: % is scaled to controls: 0 for no effect and ±100 for the full control effect
# Target sequence (P35462 whole entry, looked up): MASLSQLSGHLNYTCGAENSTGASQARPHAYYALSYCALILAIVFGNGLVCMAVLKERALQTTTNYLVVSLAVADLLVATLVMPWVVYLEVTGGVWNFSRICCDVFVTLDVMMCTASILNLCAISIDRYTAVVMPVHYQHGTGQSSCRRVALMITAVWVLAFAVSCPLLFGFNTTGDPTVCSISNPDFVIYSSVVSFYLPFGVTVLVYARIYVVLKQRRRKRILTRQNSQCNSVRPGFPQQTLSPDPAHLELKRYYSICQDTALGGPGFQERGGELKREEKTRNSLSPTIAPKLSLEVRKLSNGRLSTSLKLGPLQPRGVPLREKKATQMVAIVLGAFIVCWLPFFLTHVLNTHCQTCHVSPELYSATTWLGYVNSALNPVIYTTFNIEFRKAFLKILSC
#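 Cells plated overnight at 1500 cells/well, then exposed to library compounds with dopamine controls for 90 minutes at 37 degrees C. DiscoveRx reagent added for 30–60 minutes at room temperature; luminescence read, quantitative HTS format.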
# MCF10A rerep = DNA re-replication induction in MCF 10a cells; hit rate 2.9% among 350,000; MCF 10A DNA re-replication, Hoechst nuclear intensity, 48 h; Potency, µM (highest dose often 46.1 µM), for inactives: at the top dose activity, positive = re-replication, actives largely listed as activators; AID 624296; also: potency is read from the fitted curve at half-maximal effect; % of control where 0% means no effect; nearly all actives have a fitted effect of over 50% in size
# KB-V1 cytotox = kills drug-selected multidrug resistant KB-V1 cells | Potency, µM (doses to about 46.1 µM), hits mostly cytotoxic | AID 1347076 | hit rate 3.4% among 400,000 | KB-V1 MDR cells viability, CellTiter-Glo, 72 h; also: potency is read from the fitted curve at half-maximal effect; % is scaled to controls: 0 for no effect and ±100 for the full control effect; nearly all actives have a fitted effect of over 60% in size
#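 Potencies derive from concentration-effect curves fitted to normalized luminescence (CellTiter-Glo) of KB-V1 cells treated for 72 h at 37 degrees C in phenol-red-free DMEM containing 10% FBS.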
# SW480 rereplic = induces DNA re-replication in SW480 colon adenocarcinoma cells; Potency, µM (highest dose often 46.1 µM), without a hit: top-dose re-replication activation, usual class: activators; SW480 DNA re-replication, Hoechst DNA content imaging, 48 h; hit rate 1.8% among 340,000; also: potency is read from the fitted curve at half-maximal effect; % of control where 0% means no effect; nearly all actives have a fitted effect of over 55% in size
#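 Quantitative HTS format with DMSO vehicle controls; 48 hr drug incubation at 37 C, then 40 min Hoechst staining and scanning imager measurement at 405 nm excitation.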
# DRD3 agonist = activates the human D3 dopamine receptor; P35462; D3R DiscoveRx beta-arrestin cells, luminescence, 90 min; max activation, %; hit rate 0.58% among 410,000; AID 652048; in the data active = max activation above about 30%; also: 0% is about no effect
#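 Agonist mode: compounds and dopamine controls were applied to plated cells for 90 min at 37 degrees C after an overnight attachment at 1500 cells/well. Luminescent read-out followed 30 - 60 minutes at room temperature with DiscoveRx detection reagent.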
# Numbers without * were called inactive; i = inactive; ? = inconclusive; . = no result given; [ ] = dose if it differs, or a comment. Unless noted, calls follow the shape of the dose curve; as a rule, active = well fitted curve in the direction sought with a large enough effect; inconclusive = small, poorly fitted or top-dose-only effect, or another doubt; inactive = no such curve, though single readings can be large; an effect the other way counts as inactive or inconclusive.
SMILES,KB-3-1 tox,DRD3 antagonist,MCF10A rerep,KB-V1 cytotox,SW480 rereplic,DRD3 agonist
COC(=O)C1=C(N)Oc2cc(N(C)C)ccc2C1c1ccccc1OC (configuration not stated),i,0.8,9.2µM*,?,11.6µM*,-7.5
O=C(NCc1ccccc1F)C(=O)NCC(c1cccs1)S(=O)(=O)c1cccs1 (configuration not stated),i,.,.,i,.,-8.5
COCCn1c(SCCN2CCCCC2)nc2ccccc2c1=O,i,-65.4*,0.3%,i,-3.3%,-6.4
COc1cccc(CN2CCCC(C(=O)Nc3ccc(-c4cscn4)cc3)C2)c1 (configuration not stated),?,?,0.8%,20.6µM*,?,-35.1
COC(=O)C1CCN(C(=O)COc2ccc(S(=O)(=O)N3CCOCC3)cc2Cl)CC1,i,-2.1,1.8%,i,-6.4%,62.8*
CCn1cc(SCC(=O)Nc2cc(C)on2)c2ccccc21,i,-88.8*,1.3%,i,-3.7%,0.8
CCc1ccccc1NC(=O)c1cc(S(=O)(=O)N2CCCC2)cn1C,.,.,.,.,.,3.6
COc1ccc(CN2CCN(Cc3ccc(C(F)(F)F)cc3)CC2)c(OC)c1,i,-15.2,3.4%,i,16.4µM*,-22.7
COc1cc(NC(=O)c2ccc(C)cc2)ccc1NC(=O)c1cc2ccccc2o1,i,7.7,23.9%,i,3.0%,7.0
C(=C\c1ccnc2ccccc12)/c1ccc2c(c1)OCO2,i,.,.,i,.,.
COC(=O)C1=C(C)NC(=O)NC1c1ccc(N2CCC(c3ccccc3)=N2)cc1 (configuration not stated),i,8.3,5.17µM*,?,2.06µM*,6.6
O=C(NCCc1ccccc1)C(=O)NCC(c1cccnc1)N1CCN(c2ccccc2F)CC1 (configuration not stated),i,.,.,i,.,5.6
CNS(=O)(=O)c1ccc(NC(=O)C2c3ccccc3Oc3ccccc32)cc1,i,-17.4,1.0%,i,-24.1%,-11.1
Cc1cc(SC#N)cc(C)c1NC(=O)CCl,i,-9.6,?,i,.,-4.6
CCCN(CCC)CCNC(=O)c1cc2c(=O)oc3ccc(C)cc3c2s1,i,.,.,i,.,-1.5
CCOC(=O)c1ccc(N2C(=O)C3C(/C=C/c4ccccc4)OC4(C(=O)c5ccccc5C4=O)C3C2=O)cc1 (configuration not stated),i,1.4,25.9µM*,i,-5.7%,-6.7
COCCNC(=O)CSc1nc2ccc(N3CCOCC3)cc2c(=O)n1Cc1ccc(OC)cc1,i,26.4,?,i,?,-2.4
O=C(NCc1ccco1)/C(=C/c1ccc(C(F)(F)F)cc1)c1nc2ccccc2[nH]1,?,-12.2,20.6µM*,i,20.6µM*,-7.8
Cc1c(Br)cccc1NC(=O)C1(C)CCN1Cc1ccc(OC(C)C)cc1 (configuration not stated),i,5.9,.,i,.,11.0
COc1cccc(C(=O)NCCS(=O)(=O)NCCCc2ccccc2)c1,i,?,-5.3%,16.4µM*,-2.8%,-1.0
Cc1cc(C)c2nc(N3CCN(C)CC3)c(C#N)cc2c1,i,-24.3,?,i,1.6%,-13.4
COc1ccc(C(=O)N/C(N)=N/c2nc3ccccc3o2)cc1,?,0.0,?,?,17.1%,3.3
O=C1C(Nc2ccccc2)=C(N2CCCCC2)C(=O)c2ccccc21,?,-60.1*,?,i,-0.3%[9.22 µM],-2.7
COc1cc2sc3ccc(-c4ccc5[nH]ccc5c4)cc3c(=O)c2cc1OC,i,41.5,16.9%,?,?,13.4
CCOc1ccc(C(=O)Cn2c(=O)n3nc(CCn4nc(C)cc4C)nc3c3cc(OC)c(OC)cc32)cc1,.,.,.,.,.,6.4
SMILES,KB-3-1 tox,DRD3 antagonist,MCF10A rerep,KB-V1 cytotox,SW480 rereplic,DRD3 agonist
Cc1ccc(S(=O)(=O)c2[nH]c(-c3ccccc3)nc2SCC(N)=O)cc1,i,.,.,i,.,6.4
Cc1occc1-c1nnc(SCC(=O)Nc2ccccn2)o1,i,2.1,0.6%,i,-6.2%,-1.6
Cc1sc2nc(CN3CCOCC3)nc(N3CCN(S(=O)(=O)c4ccccc4)CC3)c2c1C,i,-6.8,3.7%,i,-0.3%,-1.3
COCCN(CC1CCCN(C2Cc3ccccc3C2)C1)C(=O)c1cccc(C)c1 (configuration not stated),?,-10.2,0.9%,i,-0.1%,-19.7
O=C(O)CSc1c[nH]c2ccccc12,i,-11.7,-1.6%,i,-16.9%,11.3
CCc1ccc(C(=O)CSc2nnc(C3CC3)n2C2CC2)cc1,i,6.7,14.7%,11.6µM*,-2.7%,-5.4
O=C(CN1CCC2(CC1)OCCO2)c1ccc2cc[nH]c2c1,?,-19.9,-2.7%,i,-4.9%,-10.7
CC(C)c1ccc(NC(=O)c2snc3ccc(Cl)cc23)cc1,0.0517µM*,13.5,?,?,?,0.4
O=C1C(Cc2ccccc2)S/C(=N/N=C/c2ccco2)N1c1ccccc1 (configuration not stated),i,0.0,?,i,0.7%,0.4
CCc1ccc(N2C(=O)CSC23C(=O)N(Cc2cccc(F)c2)c2ccccc23)cc1 (configuration not stated),?,.,.,11.6µM*,.,-16.0
C=C(C)COc1ccc(-c2nc(N)ncc2-c2ccc(Cl)cc2)c(O)c1,?,2.4,?,23.1µM*,-12.6%,-0.7
CCOC(=O)c1sc(NC(=S)NC(=O)CC(C)C)cc1C,i,-78.3*,2.9%,i,-3.1%,8.4
O=C(CN1CCN(c2ccccn2)CC1)N1c2ccccc2CCc2ccccc21,i,-53.7*,14.1%,5.8µM*,10.8%,0.9
COc1ccc(CCNc2ncnc3c2nnn3C)cc1OC,.,.,.,.,.,-3.2
COCCCNC(=O)c1c(N)n(/N=C/c2cccs2)c2nc3ccccc3nc12,i,30.2,?,i,7.31µM*,3.3
COc1ccccc1-c1cc(C(F)(F)F)nc(S(=O)(=O)CCCC(=O)Nc2cc(C)on2)n1,?,-82.5*,20.6µM*,?,16.4µM*,-0.8
Oc1ccc(Br)cc1C=Nc1ccc(Cl)cc1,i,-3.3,-5.9%,i,-12.1%,-1.1
CC(C)c1ccccc1-n1c(SCc2cc(=O)oc3ccc4ccccc4c23)nnc1-c1cccnc1,?,-2.4,18.9%,20.6µM*,.,-7.6
Cc1cc(C)n(C(C)CC(=O)Nc2ccc(Cl)cc2C)n1 (configuration not stated),i,.,.,i,.,6.3
